# Hits are enriched below; roughly 2.3% of the tested compounds scored in any of these assays.
# bovine MsrA act = bovine methionine sulfoxide reductase A activation | purified bovine MsrA, absorbance read-out | AID 602163 | actives 0.3% (n = 360,000) | activation, % at 10.6 µM; in the data active = activation above about 7.5%;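 also: 0% = vehicle and 100% = reference activator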
# PP5 primary = blocks human protein phosphatase 5 activity; inhibition, % at 6.7 µM; AID 1987; P53041; purified PP5c, OMFP substrate fluorescence; actives 0.18% (n = 320,000);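 active = inhibition above the campaign's mean inhibition across all tested compounds plus 3 SD, cut at about 9.5% in these data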;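 also: 0% = DMSO only and 100% = 100 µM cantharidin control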
# EBNA-1 inh = blocks EBNA-1 binding to DNA. EBNA-1 DNA binding, fluorescence polarization. inhibition, % at 14.8 µM. AID 1950. actives 0.34% (n = 300,000); in the data active = inhibition above about 28%
# MsrA inh = inhibitors of bovine MsrA; purified bovine MsrA, absorbance read-out; inhibition, % at 15.5 µM; actives 0.75% (n = 360,000); in the data active = inhibition above about 4.5%;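 also: 0% = vehicle wells with enzyme and 100% = reference inhibitor wells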
# PP1 counter = counter-screen for PP5 inhibitors: inhibitors of human PP1-alpha; P62136; purified PP1alpha, OMFP fluorescence; inhibition, % at 6.7 µM; actives 0.9% (n = 320,000); AID 2235;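 active = inhibition above the mean inhibition of all tested compounds plus 3 SD, computed separately for each screening campaign, cut at about 15% in these data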
# Target sequence (P62136 whole entry, looked up): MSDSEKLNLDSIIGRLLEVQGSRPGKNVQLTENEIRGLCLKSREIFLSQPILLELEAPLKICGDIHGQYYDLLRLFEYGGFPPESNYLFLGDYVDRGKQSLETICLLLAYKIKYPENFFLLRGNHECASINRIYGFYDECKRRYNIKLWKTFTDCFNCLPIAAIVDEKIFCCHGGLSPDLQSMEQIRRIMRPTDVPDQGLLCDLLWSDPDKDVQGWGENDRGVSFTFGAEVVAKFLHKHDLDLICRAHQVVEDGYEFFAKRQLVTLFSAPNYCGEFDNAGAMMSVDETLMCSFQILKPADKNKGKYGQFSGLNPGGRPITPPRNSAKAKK
# ZTA counter = counter-screen for EBNA-1 inhibitors: inhibitors of Epstein-Barr virus ZTA; P03206; ZTA-DNA binding, fluorescence polarization; inhibition, % at 11 µM; actives 0.15% (n = 320,000); AID 2234; in the data active = inhibition above about 33%
# Target sequence (P03206 whole entry, looked up): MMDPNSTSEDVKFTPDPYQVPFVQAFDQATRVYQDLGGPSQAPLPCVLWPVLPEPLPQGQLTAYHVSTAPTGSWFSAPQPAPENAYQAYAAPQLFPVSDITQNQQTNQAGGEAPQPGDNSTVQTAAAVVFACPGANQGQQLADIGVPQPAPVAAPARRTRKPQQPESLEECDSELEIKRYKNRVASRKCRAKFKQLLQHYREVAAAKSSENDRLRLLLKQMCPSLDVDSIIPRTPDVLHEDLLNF
# MsrA act confirm = confirmation of bovine methionine sulfoxide reductase A activators. shares compounds with bovine MsrA act. activation, % at 10.6 µM. actives 12% (n = 1,000). purified bovine MsrA, absorbance read-out; in the data active = activation above about 4%;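 also: enzyme coupled to thioredoxin and thioredoxin reductase with NADPH; 0% = vehicle wells and 100% = reference activator wells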
# * marks the source's active call; other numbers are inactive results; . = no result given; + = active, no number.
SMILES,bovine MsrA act,PP5 primary,EBNA-1 inh,MsrA inh,PP1 counter,ZTA counter,MsrA act confirm
COc1ccc(C=CC(=O)c2ccc([N+](=O)[O-])cc2)cc1,0.7,.,.,-0.5,.,.,.
Cc1ccc(OCC(=O)Nn2c(C)nc3ccccc3c2=O)c(C(C)C)c1,8.2*,2.0,3.1,0.4,0.0,10.9,-2.9
COc1ccc(C(C)(O)c2nc(-c3cccc(C(F)(F)F)c3)cs2)cc1 (configuration not stated),9.8*,.,.,1.0,.,.,1.8
CCCCCC(=O)NNC(=S)NC(=O)c1cccc([N+](=O)[O-])c1,8.9*,0.7,1.9,0.8,1.4,-8.3,0.7
COc1ccc(OC)c(NC2c3ncccc3C(=O)N2Cc2ccco2)c1 (configuration not stated),-11.8,0.7,-9.6,1.6,1.4,6.1,.
COC(=O)c1ccc(C(C(=O)NC2CCCCC2)N(C(=O)Cc2cccs2)C2CC2)cc1 (configuration not stated),7.9*,1.4,3.0,0.4,0.4,-3.7,-1.4
CCN(c1ccc(OC)cc1)S(=O)(=O)c1ccc2c(c1)CC(C)N2C(=O)C1CC1 (configuration not stated),-1.4,0.6,-7.1,-0.7,2.4,7.3,.
COc1cccc(NC(=O)CN(C)C(=O)CCNC(=O)c2ccccc2Cl)c1,8.0*,2.0,.,-1.3,-6.1,3.2,2.4
CCOC(=O)Cn1nc(C)c(NC(=O)COc2ccccc2)c1C,8.0*,0.7,-5.2,-0.7,-3.5,-13.1,1.6
COc1ccc(Cl)cc1-c1n[nH]c(=S)n1C1CCCCC1,-3.6,3.0,1.5,1.1,0.8,5.5,.
C=C1CCC[C@]2(C)C[C@H]3OC(=O)C(CNCCN(CC)CC)[C@H]3CC12 (some centres not stated),8.4*,-7.3,-15.4,-0.9,-5.2,-10.7,-1.1
Cc1[nH]nc(-c2ccc(O)c(C)c2O)c1-c1cnn(-c2ccccc2)c1,-8.3,4.1,-3.4,-0.3,0.5,-1.6,.
NC(=S)Nc1ccc2c(c1)OCO2,14.7*,-4.2,2.6,-1.1,-2.4,25.9,-3.0
CC(=O)Nc1ccc(SC[C@H](Cc2ccccc2)N2CC[C@@H](O)CCC2=O)cc1,9.3*,-1.2,.,0.3,2.5,-3.9,-1.3
O=C(O)c1cc(-c2ccc(Cl)cc2)n[nH]1,9.2*,-2.2,3.5,-0.2,-1.6,-0.1,-1.6
COc1ccc(NC(=O)N(C)C[C@H]2OCCCC[C@@H](C)Oc3ccc(NC(=O)c4ccccc4)cc3C(=O)N([C@H](C)CO)C[C@@H]2C)cc1,11.0*,.,.,-0.1,.,.,-2.1
OC[C@@H]1CN(Cc2ccc3c(c2)OCO3)C[C@H](n2cnc3c(N4CCOCC4)ncnc32)O1,7.8*,.,.,0.6,.,.,0.3
CCc1cccc(NC(=O)CSc2nc(C)cs2)c1,-0.5,.,.,0.9,.,.,.
Cn1nc(C(=O)OCC(=O)Nc2cc(Cl)ccc2C#N)c2ccccc2c1=O,10.1*,0.7,.,-0.1,0.6,-1.4,-3.1
COc1cccc(-n2cn[nH]c2=S)c1,7.8*,0.1,10.0,1.4,-2.3,6.6,-0.5
COc1ccccc1-[n+]1c(C)cc(/C=C2\Sc3ccccc3N2C)cc1C,8.2*,-1.2,11.0,-1.2,4.2,2.4,-2.9
O=C(CSc1ccccc1)N(c1ccc(Br)cc1)c1nccs1,-3.8,5.7,2.4,1.8,3.5,-15.9,.
COc1ccccc1/C=C/C(=O)N1CCN(S(=O)(=O)c2cc(C)ccc2C)CC1,-1.7,4.6,.,0.6,1.8,5.0,.
O=C(Nc1ccc2c(c1)OCCO2)c1cncc(Br)c1,9.2*,-0.5,14.0,0.5,0.1,-11.1,0.0
CC(=O)CSc1ncnc2scc(-c3ccc(F)cc3)c12,-2.2,1.1,0.3,0.3,1.2,12.7,.
SMILES,bovine MsrA act,PP5 primary,EBNA-1 inh,MsrA inh,PP1 counter,ZTA counter,MsrA act confirm
CN(C)c1cc[n+](CC(=O)c2ccc(OC(F)F)cc2)cc1,-1.4,-3.3,-2.0,1.9,-2.7,-4.0,.
COc1ccc(Cl)cc1NC(=S)NC1CCCC1,-0.1,1.9,-12.4,0.6,3.4,-15.8,.
CCOC(=O)c1sc(N)c(C(=O)OCC)c1COC(=O)C1CC(=O)N(Cc2ccco2)C1 (configuration not stated),-4.9,1.1,-0.5,2.6,-0.3,-8.0,.
Cc1cc(C(=O)N2C(C)CCCC2C)no1 (configuration not stated),-0.8,-1.6,12.3,-0.8,-0.1,16.4,.
CCOC(=O)c1sc(=S)n(-c2ccccc2OC)c1N,8.4*,1.9,3.5,3.0,-4.2,8.2,-5.6
COc1ccc(C2/C(=C(\O)c3ccc4c(c3)CC(C)O4)C(=O)C(=O)N2Cc2cccnc2)c(OC)c1 (configuration not stated),-4.6,3.5,-2.2,0.9,7.5,4.8,.
O=C(COC(=O)c1ccc([N+](=O)[O-])s1)NC(c1ccccc1)c1ccccc1,17.4*,1.4,5.3,1.8,5.0,2.7,6.0*
CCOC(=O)c1[nH]c2ccc(OC)cc2c1NS(=O)(=O)c1ccc(OC)cc1OC,9.7*,2.5,5.0,0.1,-0.6,17.5,-1.8
CCOc1cc(C2C(C(C)=O)=C(O)C(=O)N2CCc2c[nH]c3ccccc23)ccc1O (configuration not stated),-2.7,0.7,3.0,3.3,3.8,3.8,.
O=C(CNC(=O)c1ccccc1)NCC(=O)OCC(=O)c1ccc(F)cc1,-3.5,-0.6,-9.4,-1.6,-1.4,-5.4,.
CCOC(=O)c1c(NC(=O)C(=O)N/N=C/c2ccc(OCC)cc2)sc2c1CCCCC2,-3.9,-1.9,-2.3,-0.5,-0.7,9.3,.
C[C@]12c3[nH]c4cc(-c5ccco5)ccc4c3CCN1C(=O)[C@@H](CC(=O)NCCC1=CCCCC1)C[C@@H]2C(=O)N1CCCCC1,8.3*,.,.,0.8,.,.,-3.2
CSc1ccc(-c2nc(O)c3cnccn23)cc1,10.2*,2.0,6.0,3.1,3.0,-0.3,-3.6
CC1=CC(=C2N=C(c3ccccc3)OC2=O)C=C(C)O1,2.5,-1.4,4.8,-0.2,-2.5,14.2,.
CCOc1ccc(-c2nnc(-c3ccncc3)o2)cc1,-2.4,0.6,0.0,2.0,-2.0,-5.5,.
CC(=O)c1c(C)n(-c2ccc(Cl)cc2)c2ccc(O)cc12,7.8*,1.9,-2.1,-0.8,-2.4,8.6,0.1
CN1CCN(NC(=S)NC2CCCC2)CC1,7.9*,2.8,4.9,0.3,-4.7,-14.0,2.6
O=C1c2ccccc2C(=O)c2c(/C=C/N3CCCCC3)ccnc21,9.7*,.,.,1.0,.,.,4.3*
O=c1c2ccccc2nc(/C=C/c2cc(Br)ccc2O)n1CCO,-1.9,-1.2,4.9,0.4,-2.9,19.0,.
